# FLuc modulator: counter-screen for miR-21 project: firefly luciferase inhibitors or activators. purified FLuc, Km substrates, luminescence inhibition. Potency, µM (top dose mostly 57.5 µM), for inactives: top-dose activity change, negative = inhibition, usual class: inhibitors. hit rate 6.9% among 360,000. AID 588342;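 note: plate controls were vehicle for no effect and reference inhibitor for full effect; nearly all actives have a fitted effect of over 55% in size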
# Target sequence (P08659 whole entry, looked up): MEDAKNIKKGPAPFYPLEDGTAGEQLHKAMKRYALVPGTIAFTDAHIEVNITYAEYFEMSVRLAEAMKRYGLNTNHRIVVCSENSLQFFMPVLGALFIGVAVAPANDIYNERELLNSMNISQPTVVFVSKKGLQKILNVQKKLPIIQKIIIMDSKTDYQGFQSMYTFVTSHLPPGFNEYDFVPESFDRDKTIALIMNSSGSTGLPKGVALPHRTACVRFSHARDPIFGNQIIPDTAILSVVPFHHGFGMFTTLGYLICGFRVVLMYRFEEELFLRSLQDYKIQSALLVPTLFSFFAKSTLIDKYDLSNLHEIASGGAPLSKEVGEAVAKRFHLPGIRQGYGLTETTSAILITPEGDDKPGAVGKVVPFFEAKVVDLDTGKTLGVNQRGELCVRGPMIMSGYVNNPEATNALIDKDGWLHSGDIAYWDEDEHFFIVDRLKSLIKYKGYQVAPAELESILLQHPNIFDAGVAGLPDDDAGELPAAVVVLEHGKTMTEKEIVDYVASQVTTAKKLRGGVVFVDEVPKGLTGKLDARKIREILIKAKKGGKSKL
#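 Biochemical qHTS of compounds, final roughly 60 µM downward over six points, against 10 nM purified firefly luciferase using Km concentrations of substrates (10 uM D-luciferin, 10 uM ATP) in Tris acetate pH 7.5 buffer; luminescence output.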
# Luc counter: blocks Kinase-Glo luciferase, a counter-screen artifact; Q27757; Kinase-Glo luciferase, ATP luminescence, 8 min; Potency, µM (titrated, usually from 38.3 µM), for the others: top-dose activity change, negative = inhibition, usual class: inhibitors; hit rate 0.28% among 200,000; AID 1379; note: % is set by controls: 0 for no effect and ±100 for the full control effect; nearly all actives have a fitted effect of over 60% in size
#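 Compound is pinned into ATP-containing buffer (10 uM ATP, imidazole pH 7.2, 7 mM MgCl2). Kinase-Glo luciferase reagent is then added. Light output is recorded following an 8-min room-temperature incubation.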
# SMN2 splice enh: increases expression of the SMN2 splice variant; HEK293 SMN2-luciferase splicing reporter, luminescence, 30-36 h; Potency, µM (titrated, usually from 46.1 µM), for the others: at the top dose activity change, positive = activation, usual class: activators; hit rate 2.8% among 210,000; AID 1458; note: % of control where 0% means no effect; nearly all actives have a fitted effect of over 55% in size
#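 HEK293 cells carry an SMN2 […]–luciferase reporter in which exon 7 inclusion puts luciferase in frame. Cells were plated 10-12 h before compound addition, then incubated 30-36 h at 37C. ONE-Glo luminescence was read; sodium butyrate at 4.5 mM final served as control.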
# ELG1 genotoxic: genotoxicity induction in ELG1-luciferase HEK293T cells; Potency, µM (highest dose often 46 µM), for the others: at the top dose activity change, positive = activation, most hits filed as activators; hit rate 1.3% among 330,000; HEK293T ELG1-luciferase reporter, luminescence, 16 h; note: % of control where 0% means no effect; nearly all actives have a fitted effect of over 60% in size
#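 Screening used a luciferase reporter fused to human ELG1 in HEK293T cells. Luminescence was read on a CCD plate imager after 16 hr exposure and 30 min ONE-Glo incubation.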
# Rab9 prom act: Rab9 promoter activation. Huh7 Rab9 promoter-luciferase reporter, luminescence, 24 h. Potency, µM (highest dose often 9.22 µM), without a hit: at the highest dose activation, negative = inhibition, most hits filed as activators. hit rate 2.8% among 320,000. AID 485297; note: % of control where 0% means no effect; nearly all actives have a fitted effect of over 60% in size
#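 Luciferase signal after 10 min detection reagent at ambient indicates Rab9 promoter upregulation; stably transfected Huh7 cells were treated 24 h with compound in DMSO at 37 °C, 5% CO2.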
# NPC1 prom act: NPC1 promoter activation; Potency, µM (series often up to 9.22 µM), inactives show at the top dose activation, most hits filed as activators; hit rate 2.4% among 320,000; Huh7 NPC1 promoter luciferase reporter, 24 h; note: % of control where 0% means no effect; nearly all actives have a fitted effect of over 60% in size
#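 Stable NPC1-promoter luciferase Huh7 line; cpd (DMSO) 24 h, 37 °C, 5% CO2; Amplite luciferase reagent 10 min RT; luminescence readout. qHTS format.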
# * hit, by the source's call; u = inconclusive; x = no result shown; [ ] = dose if it differs, or a comment. Hits are enriched below; roughly 7.5% of the tested compounds scored in any of these assays. Calls come from the whole dose curve; as a rule, active = well fitted curve in the direction sought with a large enough effect; inconclusive = small, poorly fitted or top-dose-only effect, or another doubt; inactive = no such curve, though single readings can be large; an effect the other way counts as inactive or inconclusive. Potency is the fitted concentration of half-maximal effect.
SMILES,FLuc modulator,Luc counter,SMN2 splice enh,ELG1 genotoxic,Rab9 prom act,NPC1 prom act
CCCSc1nc(-c2ccc(OC)cc2)cc(-c2ccccc2OC)c1C#N,u,x,-9%,x,x,x
Cc1cc(C(=O)COC(=O)c2cccc(O)c2)c(C)n1C1CC1,0.27µM*,x,x,u,u,u
CC(C)CN(CCNC(=O)c1cn(C)c2ccc(S(=O)(=O)N3CCCCCC3)cc2c1=O)CC(C)C,-1%,x,7%,x,x,x
N/N=C(/Cc1nc2ccccc2[nH]1)c1ccc([N+](=O)[O-])cc1,12µM*,0%,u,1%,28%,16%
COc1ccc(N=C2S/C(=C\c3ccc(C)s3)C(=O)N2CC(C)C)cc1,0%,-7%,0%,-5%,0%,-3%
COc1ccc2c(c1)-c1nc(/N=C/c3cccc(OC)c3O)sc1CC2,u,-4%,2%[1.84 µM],-2%,2%,-1%
Cc1cc(/C=C(/C#N)c2cccc(F)c2)c(C)n1-c1cccnc1,8.5µM*,-3%,11µM*,5.2µM*,u,u
CC(C)(C)c1ccc(SCCc2ccccn2)cc1,3.8µM*,x,x,u,3.2µM*,2.2µM*
CCOC(=O)c1ccc(NC(=O)c2c(N3CCCC3=O)c3cc(OC)ccc3n2C)cc1,-8%,x,x,x,x,x
O=C(CCSc1ccccn1)Nc1ccc(Br)cc1,12µM*,0%,14µM*,u,3.5µM*,u
O=C(CCCC(=O)N1CCN(c2ccccc2F)CC1)c1ccccc1,27µM*,x,x,u,4.5µM*,u
COc1ccc(-n2nc(C)c3c(C(F)(F)F)cc(-c4cccnc4)nc32)cc1,-2%,x,0%,x,x,x
COc1ccc(N2CCN(C(=O)c3cnc(N4CCOCC4)c4ccccc34)CC2)cc1,-5%,x,x,x,x,x
Cc1ccc(C(=O)Nc2ccc(-c3nc4ccccc4s3)c(O)c2)c(C)c1,0%,x,x,x,x,x
Cc1ccc(NC2c3ncccc3C(=O)N2c2ccccc2C)cc1C (stereo unspecified),24µM*,-1%,-3%,1%,-4%,5%
COCCN1CCN(Cc2ccc(C(=O)NC(C)C)cc2)C(=O)C1=O,0%,x,x,x,x,x
O=C(NCc1ccco1)c1cccn2c(=O)c3cc4ccccc4cc3nc12,-6%,0%,u,u,23%,1%
CC1CCc2c(sc3nc(SCC(=O)NCc4ccco4)nc(N)c23)C1 (stereo unspecified),4.8µM*,-4%,-21%,14%,3%,13%
O=C(N=Nc1c(O)[nH]c2ccccc12)c1cc(-c2cccs2)[nH]n1,12µM*,x,x,2%,17%,u
O=C(NN/C(=N/S(=O)(=O)c1ccc(Cl)cc1)c1ccccc1)c1cccc(Cl)c1,6µM*,x,x,16µM*,u,4µM*
O=C(O)c1cc(-c2cccc([N+](=O)[O-])c2)nc2ccccc12,19µM*,x,x,2%,-3%,1%
O=C(Nc1ccccc1O)c1ccc(NS(=O)(=O)c2cccc3cccnc23)cc1,u,x,x,16µM*,u,3%
CN(CC(=O)Nc1cccc(F)c1)C(=O)CCCNC(=O)c1ccc(Cl)cc1,12µM*,x,x,13%,u,u
N#C/C(=C\c1ccc(OCc2ccc(Cl)cc2Cl)cc1)c1nc2ccccc2[nH]1,-7%,x,-2%,x,x,x
COc1ccc(OCCSc2ncccn2)cc1,7.6µM*,-2%,14µM*,3.7µM*,1.6µM*,2.2µM*
SMILES,FLuc modulator,Luc counter,SMN2 splice enh,ELG1 genotoxic,Rab9 prom act,NPC1 prom act
CCOc1ccc(/C=C2\SC(=S)N(Nc3ccccc3)C2=O)cc1OC,11µM*,-3%,-2%,12%,-6%,-1%
COc1ccc2ccccc2c1/C=N/Nc1cccc(C(=O)O)c1,8.5µM*,x,x,u,0.89µM*,1.1µM*
COc1ccccc1NC(=O)Cn1c(=O)n(CC2CCC(C(=O)NCCc3ccccc3)CC2)c(=O)c2ccccc21 (stereo unspecified),0%,x,-11%,x,x,x
O=C(CCCCn1c(=O)c2ccccc2n(CC(=O)Nc2ccc(F)cc2F)c1=O)NCCc1ccccc1,-2%,x,8%,x,x,x
Cn1c(=O)cc(SCC(=O)N2CCN(c3ccc(F)cc3)CC2)c2ccc(Cl)cc21,-4%,x,-3%,x,x,x
N#Cc1c(-c2ccccc2)cc(-c2ccccc2)nc1SCC(O)CS(=O)(=O)Cc1ccc(Cl)cc1 (stereo unspecified),u,x,-5%,x,x,x
O=C(Nc1cccc(NC(=O)c2cccs2)c1)c1ccc2c(c1)OCCO2,7.6µM*,-6%,x,2%,30%,23%
Cc1c(Cl)cccc1NC(=O)c1cc(-c2cccs2)on1,-7%,x,8%,x,x,x
CCCCOc1cccc(/C=N/NC(=O)c2csc(C)c2C)c1,7.6µM*,1%,-14%,-4%,13%,20%
COc1ccc(CNc2nc3ccccc3n2C)c(O)c1,8.5µM*,x,x,u,3.2µM*,2.5µM*
O=C(Cn1ncc(N2CCOCC2)c(Br)c1=O)c1ccc(Cl)cc1,-19%,3%,8%,10%,-1%,16%
O=C(CCc1nnc(CCCCc2ccccc2)o1)NCCn1cccn1,4%,0%,11%,0%,1%,-1%
COc1ccc(-c2nn(-c3ccccc3)cc2C(=O)NC2CCC(C)CC2)cc1 (stereo unspecified),0%,x,x,7%,-8%,-3%
COCCNc1ncnc2c1cnn2-c1ccc(Cl)cc1,7.6µM*,x,x,x,1.8µM*,1.8µM*
O=C(CN1C(=O)S/C(=C\C=C\c2ccccc2)C1=O)N1CCCCC1,u,x,x,8%,9%,-5%
COc1ccc(/C=C/C(=O)OC(C)C(=O)c2ccccc2)cc1OC (stereo unspecified),-16%,x,x,12%,-3%,0%
Cc1cc(/C=N/NC(=O)COc2cccc3cccnc23)c(C)n1-c1ccc(O)cc1,3.4µM*,-1%,u,5%,30%,20%
CC(C)(C)OC(=O)COc1ccc(/C=N/NC(=O)CN2CCCCC2)cc1,2%,x,x,u,1.1µM*,1.6µM*
CNC[C@H](O)[C@H](O)[C@H](O)[C@H](O)CO,x,-1%[17.1 µM],7%[20.6 µM],x,x,x
